Measured values: PubChem BioAssay (NCI)
“And” between values parts separate entries of the source, which are not always exact repeats. Identical values can stand only once. Compounds without any hit were thinned out: in the full panel of roughly 83,000, 20% have a hit.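 Plates (96-well) were seeded with cells, treated with compound at one concentration, and incubated for 48 hours before percent growth was determined.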 The source made the active and inactive calls. The calls were made as follows: active = growth percent below 10; inactive = the rest.

test system: MCF7 breast; test: NCI-60 one-dose screen, 48 h (100 = growth as untreated, 0 = no growth, -100 = all killed); settings: 10 µM unless noted

How did the growth turn out when `S=C(Nc1ccc(OCc2nc3ccc(Cl)cc3[nH]2)cc1)NC1CCCCC1` was run?
The growth was 0.799% (active).

Which growth does the source give for `CC(C)(C)C(=O)c1c2c(c3ccc4c5ccccc5ccc4n13)C(=O)c1ccccc1C2=O` here?
Its growth is 75% (inactive).

How did the growth turn out when `COc1ccc(-c2cc(C)nc3[nH]c(=O)sc23)cc1` was run?
Its growth is 83.8% (inactive).

`O=C(Nc1nc2ccccc2s1)Nc1ccccc1Cl` was tested. Which growth did it give?
The growth was 69% (inactive).

`COC(=O)c1cc(C(=O)C(C)(C)C)n2c3ccccc3c3ccccc3c12` was tested. Which growth did it give?
The growth was 86.2% (inactive).

For `CC(=O)Nc1cccc(-n2c(COc3ccc(I)cc3)nc3ccccc32)c1`, which growth is on record?
The growth was 74.7% (inactive) and 103% (inactive).

Which growth does the source give for `COc1ccc(N=Nc2c(N)nn3c(-c4cc5ccccc5oc4=O)ccnc23)cc1` here?
The growth was 29% (inactive).

`O=C(Nc1ccc(S(=O)(=O)N2CCCCC2)cc1)C(Cl)Cl` was tested. Which growth did it give?
The growth was 101% (inactive).

Which growth does the source give for `CC(C)(C)OC(=O)N1C/C(=C\c2ccc(F)cc2)C(=O)/C(=C/c2ccc(F)cc2)C1` here?
The growth was -66.5% (active).

Which growth does the source give for `O=C(COc1ccc(/C=C2/C(=O)Nc3ccc(Cl)cc32)cc1)Nc1ccc(Br)cc1` here?
The growth was -26.9% (active).

With `O=C(Cn1c(-c2ccccc2)nc2ccccc21)N=Nc1c(O)[nH]c2ccc(Br)cc12` as the compound, how does the growth read?
The growth was -18.6% (active).

With `COc1cccc(-c2ccc(/C=N/NC(=O)c3[nH]c4ccc(Br)cc4c3-c3ccccc3)s2)c1` as the compound, how does the growth read?
Its growth is 1.38% (active).

`O=C(c1ccc(Cl)cc1)C1[C@H](c2ccccc2Cl)[C@@H](c2ccccc2)NC12C(=O)Nc1ccc(Cl)cc12` (stereo partly specified) was tested. Which growth did it give?
The growth was -37.7% (active).

Which growth does the source give for `COc1ccc(-c2cc(-c3ccccc3)c(C#N)c(=O)[nH]2)cc1S(N)(=O)=O` here?
The growth was 103% (inactive).

How did the growth turn out when `CN(C)c1nc(NCCNS(=O)(=O)c2ccc(C(=O)/C=C/c3ccccc3)cc2)nc(N2CCOCC2)n1` was run?
The growth was -4.51% (active).

How did the growth turn out when `N#CC1=C(c2cccs2)Nc2c(c(-c3ccccc3)nn2-c2ccccc2)C12C(=O)Nc1ccc(Cl)cc12` (stereo unspecified) was run?
Its growth is 15.1% (inactive).

With `C#CCN(C)CCCOc1ccc(N(C)C(=O)c2cc(C(C)C)c(O)cc2O)cc1Cl` as the compound, how does the growth read?
Its growth is 7.62% (active).

Which growth does the source give for `COc1ccc2c(c1)C(=O)N(C)C2C1c2c(cc3c(c2OC)OCO3)CCN1C` (stereo unspecified) here?
The growth was 14.7% (inactive).

For `Cc1ccc(N=Nc2c(N)nn3c(-c4cc5cc(Br)ccc5oc4=O)ccnc23)cc1`, which growth is on record?
Its growth is 51.1% (inactive).

`O=C(CSc1nnc(-c2ccc(-c3nc4ccc(Cl)cc4[nH]3)cc2)o1)Nc1ccccc1` was tested. Which growth did it give?
The growth was 33.3% (inactive).

How did the growth turn out when `COc1ccc2ccccc2c1/C=C1\SC(=Nc2ccc(O)cc2)NC1=O` was run?
The growth was 9.63% (active).

Which growth does the source give for `Cc1ccc(N=Nc2c(N)nn3c(-c4cc5ccccc5oc4=O)ccnc23)cc1` here?
Its growth is 26.6% (inactive).

`COc1ccc2nc(NC(=O)c3ccc(N(C)C)cc3)sc2c1` was tested. Which growth did it give?
Its growth is 44.7% (inactive).

Which growth does the source give for `CC1=C(C)C(=O)C(N2CCSCC2)=CC1=O` here?
Its growth is 99.6% (inactive).

For `O=C(CSc1nnc(-c2ccc(-c3nc4ccccc4[nH]3)cc2)o1)Nc1ccc(Cl)cc1`, which growth is on record?
Its growth is 7.43% (active).

For `CC[C@]12C=CCN3CC[C@]4(C(=C(C(=O)OC)C1)Nc1cc(OC)c([C@@H]5[C@H]6O[C@H]6[C@@]6(CC)CC(C(=O)OC)=C7Nc8cc(OC)ccc8[C@@]78CCN5[C@@H]68)cc14)[C@@H]32`, which growth is on record?
Its growth is 17.2% (inactive).

For `CC(=O)c1ccc2c(N)c(C(=O)Nc3ccc(C(F)(F)F)cc3)sc2n1`, which growth is on record?
Its growth is 27.8% (inactive).

How did the growth turn out when `COc1ccc2c(c1)N=c1c-2cc2c(O)[nH]c(=S)n2c1=O` was run?
Its growth is 34.6% (inactive).

With `CN1CCN(CCS(=O)(=O)Nc2cc(-c3ccc4ncnc(Nc5ccc(F)c(Cl)c5)c4c3)cnc2Cl)CC1` as the compound, how does the growth read?
The growth was 10.2% (inactive).

How did the growth turn out when `C[C@@H](Nc1c(C#N)cnc2ccc(-c3cnc4[nH]ncc4c3)cc12)c1ccccc1` was run?
Its growth is -27.9% (active).

For `CN1CCc2c(sc3ncnc(N/N=C/c4cccc(Cl)c4Cl)c23)C1`, which growth is on record?
The growth was -39.1% (active).

For `COc1ccc(C2=NN(C(=O)[C@H]3[C@@H](c4ccco4)c4sc(=O)[nH]c4S[C@@H]3C)C(c3ccc4ccccc4c3)C2)cc1` (stereo partly specified), which growth is on record?
Its growth is 13.1% (inactive).

`N#Cc1c(-c2ccc(F)cc2)nc(SCc2ccc(F)cc2)nc1N1CCNCC1` was tested. Which growth did it give?
Its growth is -90.5% (active).

`O=C(CSc1nnc(-c2ccc(-c3nc4ccccc4[nH]3)cc2)o1)Nc1ccc(Br)cc1` was tested. Which growth did it give?
Its growth is 9.69% (active).

Which growth does the source give for `CN(C)CCCNC(=S)Nc1ccc(/C=C/c2ccc(Cl)cc2)cc1` here?
The growth was -46.2% (active).

For `N/C(=N\c1nc2ccccc2s1)NC(=O)Nc1ccccc1F`, which growth is on record?
Its growth is 20.1% (inactive).

How did the growth turn out when `CN1C(=O)/C(=C\C(=O)c2cc3ccccc3oc2=O)c2ccccc21` was run?
Its growth is 46.5% (inactive).

How did the growth turn out when `COc1ccc(-n2c(NC(=O)N3CCN(C)CC3)c(C#N)c3ccccc32)cc1` was run?
The growth was 35.5% (inactive).

test system: HCT-116 colon; test: as above; settings: 10 µM unless noted

`S=C(Nc1ccc(OCc2nc3ccc(Cl)cc3[nH]2)cc1)NC1CCCCC1` was tested. Which growth did it give?
The growth was -31.6% (active).

`CC(C)(C)C(=O)c1c2c(c3ccc4c5ccccc5ccc4n13)C(=O)c1ccccc1C2=O` was tested. Which growth did it give?
The growth was 90.7% (inactive).

Which growth does the source give for `COc1ccc(-c2cc(C)nc3[nH]c(=O)sc23)cc1` here?
The growth was 52.1% (inactive).

How did the growth turn out when `O=C(Nc1nc2ccccc2s1)Nc1ccccc1Cl` was run?
The growth was 79.7% (inactive).

Which growth does the source give for `COC(=O)c1cc(C(=O)C(C)(C)C)n2c3ccccc3c3ccccc3c12` here?
Its growth is 88.4% (inactive).

`CC(=O)Nc1cccc(-n2c(COc3ccc(I)cc3)nc3ccccc32)c1` was tested. Which growth did it give?
The growth was 80.4% (inactive) and 104% (inactive).

`COc1ccc(N=Nc2c(N)nn3c(-c4cc5ccccc5oc4=O)ccnc23)cc1` was tested. Which growth did it give?
The growth was 37.9% (inactive).

For `O=C(Nc1ccc(S(=O)(=O)N2CCCCC2)cc1)C(Cl)Cl`, which growth is on record?
Its growth is 105% (inactive).

How did the growth turn out when `CC(C)(C)OC(=O)N1C/C(=C\c2ccc(F)cc2)C(=O)/C(=C/c2ccc(F)cc2)C1` was run?
The growth was -81.5% (active).

How did the growth turn out when `O=C(COc1ccc(/C=C2/C(=O)Nc3ccc(Cl)cc32)cc1)Nc1ccc(Br)cc1` was run?
The growth was -64% (active).

With `O=C(Cn1c(-c2ccccc2)nc2ccccc21)N=Nc1c(O)[nH]c2ccc(Br)cc12` as the compound, how does the growth read?
The growth was 1.09% (active).

For `COc1cccc(-c2ccc(/C=N/NC(=O)c3[nH]c4ccc(Br)cc4c3-c3ccccc3)s2)c1`, which growth is on record?
Its growth is -27.5% (active).

For `O=C(c1ccc(Cl)cc1)C1[C@H](c2ccccc2Cl)[C@@H](c2ccccc2)NC12C(=O)Nc1ccc(Cl)cc12` (stereo partly specified), which growth is on record?
The growth was -89.3% (active).

How did the growth turn out when `COc1ccc(-c2cc(-c3ccccc3)c(C#N)c(=O)[nH]2)cc1S(N)(=O)=O` was run?
The growth was 103% (inactive).

How did the growth turn out when `CN(C)c1nc(NCCNS(=O)(=O)c2ccc(C(=O)/C=C/c3ccccc3)cc2)nc(N2CCOCC2)n1` was run?
Its growth is -28.5% (active).

With `N#CC1=C(c2cccs2)Nc2c(c(-c3ccccc3)nn2-c2ccccc2)C12C(=O)Nc1ccc(Cl)cc12` (stereo unspecified) as the compound, how does the growth read?
Its growth is 11.5% (inactive).

`C#CCN(C)CCCOc1ccc(N(C)C(=O)c2cc(C(C)C)c(O)cc2O)cc1Cl` was tested. Which growth did it give?
The growth was 7.57% (active).

With `COc1ccc2c(c1)C(=O)N(C)C2C1c2c(cc3c(c2OC)OCO3)CCN1C` (stereo unspecified) as the compound, how does the growth read?
The growth was 27.5% (inactive).

With `Cc1ccc(N=Nc2c(N)nn3c(-c4cc5cc(Br)ccc5oc4=O)ccnc23)cc1` as the compound, how does the growth read?
Its growth is 44.5% (inactive).

With `O=C(CSc1nnc(-c2ccc(-c3nc4ccc(Cl)cc4[nH]3)cc2)o1)Nc1ccccc1` as the compound, how does the growth read?
The growth was 5.65% (active).

How did the growth turn out when `COc1ccc2ccccc2c1/C=C1\SC(=Nc2ccc(O)cc2)NC1=O` was run?
Its growth is 2.32% (active).

For `Cc1ccc(N=Nc2c(N)nn3c(-c4cc5ccccc5oc4=O)ccnc23)cc1`, which growth is on record?
Its growth is 11.1% (inactive).

`COc1ccc2nc(NC(=O)c3ccc(N(C)C)cc3)sc2c1` was tested. Which growth did it give?
The growth was 79.8% (inactive).

For `CC1=C(C)C(=O)C(N2CCSCC2)=CC1=O`, which growth is on record?
Its growth is 93% (inactive).

With `O=C(CSc1nnc(-c2ccc(-c3nc4ccccc4[nH]3)cc2)o1)Nc1ccc(Cl)cc1` as the compound, how does the growth read?
Its growth is 7.32% (active).

With `CC[C@]12C=CCN3CC[C@]4(C(=C(C(=O)OC)C1)Nc1cc(OC)c([C@@H]5[C@H]6O[C@H]6[C@@]6(CC)CC(C(=O)OC)=C7Nc8cc(OC)ccc8[C@@]78CCN5[C@@H]68)cc14)[C@@H]32` as the compound, how does the growth read?
The growth was 20.5% (inactive).

Which growth does the source give for `CC(=O)c1ccc2c(N)c(C(=O)Nc3ccc(C(F)(F)F)cc3)sc2n1` here?
The growth was 31% (inactive).

With `COc1ccc2c(c1)N=c1c-2cc2c(O)[nH]c(=S)n2c1=O` as the compound, how does the growth read?
Its growth is 28.6% (inactive).

With `CN1CCN(CCS(=O)(=O)Nc2cc(-c3ccc4ncnc(Nc5ccc(F)c(Cl)c5)c4c3)cnc2Cl)CC1` as the compound, how does the growth read?
Its growth is 27.8% (inactive).

For `C[C@@H](Nc1c(C#N)cnc2ccc(-c3cnc4[nH]ncc4c3)cc12)c1ccccc1`, which growth is on record?
Its growth is 20.2% (inactive).

With `CN1CCc2c(sc3ncnc(N/N=C/c4cccc(Cl)c4Cl)c23)C1` as the compound, how does the growth read?
The growth was -82.8% (active).

Which growth does the source give for `COc1ccc(C2=NN(C(=O)[C@H]3[C@@H](c4ccco4)c4sc(=O)[nH]c4S[C@@H]3C)C(c3ccc4ccccc4c3)C2)cc1` (stereo partly specified) here?
The growth was 16.1% (inactive).

Which growth does the source give for `N#Cc1c(-c2ccc(F)cc2)nc(SCc2ccc(F)cc2)nc1N1CCNCC1` here?
The growth was -99.3% (active).

`O=C(CSc1nnc(-c2ccc(-c3nc4ccccc4[nH]3)cc2)o1)Nc1ccc(Br)cc1` was tested. Which growth did it give?
Its growth is 10.3% (inactive).

Which growth does the source give for `CN(C)CCCNC(=S)Nc1ccc(/C=C/c2ccc(Cl)cc2)cc1` here?
Its growth is -11.1% (active).

For `N/C(=N\c1nc2ccccc2s1)NC(=O)Nc1ccccc1F`, which growth is on record?
Its growth is 10.2% (inactive).

Which growth does the source give for `CN1C(=O)/C(=C\C(=O)c2cc3ccccc3oc2=O)c2ccccc21` here?
The growth was 52.6% (inactive).

Which growth does the source give for `COc1ccc(-n2c(NC(=O)N3CCN(C)CC3)c(C#N)c3ccccc32)cc1` here?
The growth was 48% (inactive).
